Sampled rows, rich in hits. Any-hit rate of the full collection: about 9%.
JMJD2A Tudor inh: blocks the human JMJD2A Tudor domain; AlphaScreen JMJD2A-Tudor / H3K4me3 peptide binding; 390,000 compounds, 4.4% hits; O75164; AID 504339; Potency, µM (series often up to 114 µM), for inactives: top-dose activity change, negative = inhibition, hits mostly inhibitors; also: % is scaled to controls: 0 for no effect and ±100 for the full control effect; nearly all actives have a fitted effect of over 50% in size
BAZ2B block: inhibitors of human BAZ2B bromodomain; Q9UIF8; AlphaScreen BAZ2B-H3K14Ac peptide displacement; Potency, µM (top dose mostly 114 µM), inactives show at the highest dose activity change, negative = inhibition, hits mostly inhibitors; 360,000 compounds, 4.4% hits; AID 504333; also: % is scaled to controls: 0 for no effect and ±100 for the full control effect; nearly all actives have a fitted effect of over 60% in size
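AlphaScreen displacement of biotin-H3(5-23)K14Ac peptide (50 nM final) from BAZ2B (50 nM final) in PBS pH 7.4, 0.01% Tween-20; complex preformed 30 min RT, then compounds (top 110 uM) 30 min RT, beads 20 min dark.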
12-LOX inh: blocks human arachidonate 12S-lipoxygenase; 580,000 compounds, 1.1% hits; AID 1671190; P18054; Potency, µM (titrated, usually from 108 µM), inactives show at the highest dose activity change, negative = inhibition, hits mostly inhibitors; purified 12hLO, xylenol orange hydroperoxide absorbance; also: % is scaled to controls: 0 for no effect and ±100 for the full control effect
Target sequence (P18054 whole entry, looked up): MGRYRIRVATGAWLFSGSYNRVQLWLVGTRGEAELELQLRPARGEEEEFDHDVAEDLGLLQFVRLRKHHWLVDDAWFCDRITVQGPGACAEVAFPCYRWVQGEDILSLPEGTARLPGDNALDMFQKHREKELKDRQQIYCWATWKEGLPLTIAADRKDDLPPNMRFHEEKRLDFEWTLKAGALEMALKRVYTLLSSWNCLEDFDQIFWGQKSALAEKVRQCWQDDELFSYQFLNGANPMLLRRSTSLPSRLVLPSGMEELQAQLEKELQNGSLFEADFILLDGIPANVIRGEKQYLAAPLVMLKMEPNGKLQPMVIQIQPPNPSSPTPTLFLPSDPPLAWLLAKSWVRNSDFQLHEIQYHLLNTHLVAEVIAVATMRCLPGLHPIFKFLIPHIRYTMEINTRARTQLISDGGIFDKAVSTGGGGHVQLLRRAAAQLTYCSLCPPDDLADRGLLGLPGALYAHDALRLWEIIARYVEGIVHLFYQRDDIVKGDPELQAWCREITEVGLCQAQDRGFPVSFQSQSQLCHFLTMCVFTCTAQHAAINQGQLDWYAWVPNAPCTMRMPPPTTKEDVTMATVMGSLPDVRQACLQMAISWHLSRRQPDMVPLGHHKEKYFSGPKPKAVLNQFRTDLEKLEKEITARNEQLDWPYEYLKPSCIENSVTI
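Purified human 12hLO (150 nM final) in 25 mM Hepes, 0.01% Triton X-100, pH 7.0 was preincubated 15 min at room temperature with compound. Then 40 uM arachidonic acid was added, 30 min. Hydroperoxide was read by Fe-XO absorbance ratio 573/405 nm.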
HP1b binding inh: inhibitors of HP1-beta chromodomain binding to methylated histone tails. Potency, µM (titrated, usually from 114 µM), inactives show at the highest dose activity change, negative = inhibition, hits mostly inhibitors. P83916. 390,000 compounds, 0.56% hits. AID 540317. AlphaScreen HP1-beta / biotin-H3K9me3 peptide binding; also: nearly all actives have a fitted effect of over 70% in size
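HP1-beta protein (50 nM final) preincubated 30 min at room temperature with biotinylated H3(1-18)K9me3 peptide (50 nM) in PBS pH 7.4, 0.01% Tween-20, then compound added for 30 min. AlphaScreen streptavidin donor/nickel chelate acceptor beads (10 ug/mL final), 30 min dark, luminescence read.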
G9a inh: inhibitors of human histone lysine methyltransferase G9a. Q96KQ7. G9a H3K9 monomethylation, AlphaScreen, 2 h. Potency, µM (top dose mostly 102 µM), for the others: at the top dose activity, negative = inhibition, usual class: inhibitors. 350,000 compounds, 8.8% hits. AID 504332; also: % is scaled to controls: 0 for no effect and ±100 for the full control effect; nearly all actives have a fitted effect of over 75% in size
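Methyltransferase reactions run at room temperature for 2 h (20 nM enzyme, 500 nM biotin-H3K9 peptide, 20 uM SAM) after a 15 min compound preincubation; product detected by AlphaScreen beads and anti-H3K9me1 antibody.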
PLK1 PBD inh: inhibitors of human PLK1 polo-box domain binding. P53350. Plk1 PBD binding of FITC phosphopeptide, fluorescence polarization. Potency, µM, inactives show max response, negative = inhibition, usual class: inhibitors. 360,000 compounds, 2.8% hits. AID 720504; also: series mostly up to about 57 µM; % is scaled to controls: 0 for no effect and ±100 for the full control effect; nearly all actives have a fitted effect of over 65% in size
* marks the source's active call; other numbers are inactive results; ? = inconclusive; nt = not tested or not shown; [ ] = remark or other dose. Calls follow the shape of the dose curve; as a rule, active = well fitted curve in the direction sought with a large enough effect; inconclusive = small, poorly fitted or top-dose-only effect, or another doubt; inactive = no such curve, though single readings can be large; an effect the other way counts as inactive or inconclusive. Potency is read from the fitted curve at half-maximal effect.

SMILES	JMJD2A Tudor inh	BAZ2B block	12-LOX inh	HP1b binding inh	G9a inh	PLK1 PBD inh
CCOC(=O)CC(NC(=O)c1cc2cc(Br)ccc2oc1=O)c1ccc(OC)cc1 (configuration not stated)	nt	nt	2%	nt	nt	nt
CCCOc1ccc(C(=O)c2nc3c(n2O)CCCCC3)cc1	?	-5%	-15%	10%	-20%[12.7 µM]	-5%
CCOc1cc(/C=C/C(=O)c2ccc(OC)c(CN3CCOCC3)c2)cc(Br)c1O	?	?	-17%	-37%	45µM*	49%
Cc1sc2nc(CSC(C)C(=O)Nc3ccccn3)[nH]c(=O)c2c1C (configuration not stated)	-8%	7%	?	19%	7.9µM*	-14%
CCN(C(=O)CSc1nncs1)c1c(N)n(Cc2ccccc2)c(=O)[nH]c1=O	-11%	-19%	-11%	53%	14µM*	-5%
O=C(O)C(=O)/C(=C\c1ccc(Cl)cc1)c1ccc2ccccc2n1	22µM*	?	?	38%	8%	?
O=C(O)c1c[nH]c2c(C(F)(F)F)cccc2c1=O	25µM*	?	-8%	32%	35µM*	0%
COc1ccc(NC(=O)Cc2c(C(=O)O)[nH]c3ccccc23)cc1OC	3%	-2%	-36%	27%	12%[59 µM]	nt
COCCOC1CCOC2(CCN(C(=O)c3cccnc3)CC2)C1 (configuration not stated)	nt	nt	47%	nt	nt	nt
O=C(O)c1ccc(N2C(=O)CC(N3CCN(c4ccc(Cl)cc4)CC3)C2=O)cc1 (configuration not stated)	-17%	?	0%	47%	45µM*	-11%
COc1ccccc1-c1cc(C(=O)O)c2ccc(C)c(C)c2n1	nt	nt	-22%	nt	nt	nt
COc1ccc(C(C(=O)NCC2CCCO2)N(C(=O)Cn2nnc3ccccc32)c2ccc(NC(C)=O)cc2)c(OC)c1 (configuration not stated)	-1%	-6%	-1%	14%	1%	1%
COC(=O)c1cc(=O)nc(NN=Cc2ccccc2)s1	nt	nt	-8%	nt	nt	nt
COc1ccc(NC2=C(Cl)C(=O)N(CCc3ccccc3)C2=O)cc1	?	-1%	-8%	-20%	?	9.5µM*
Cc1cc(C(F)F)nn1CC(=O)NC1C(=O)N2C(C(=O)O)=C(CSc3nnnn3C)CSC12 (configuration not stated)	-2%	56µM*	-8%	22%	35µM*	-19%
COc1ccc(COc2ccc(S(=O)(=O)N3CCCC3)cc2C(N)=O)cc1F	-6%	5%	-1%	26%	12%	-2%
Cc1cc(C)nc(NS(=O)(=O)c2ccc(NC(=O)CCCN3C(=O)c4ccccc4C3=O)cc2)n1	-8%	6%	-7%	18%	7%	-4%
COc1ccc(-c2nc(C)sc2C)cc1	32µM*	3%	?	?	?	?
CN(CC(=O)Nc1ccc(N2CCOCC2)cc1)CC(=O)Nc1ccc(N2CCOCC2)cc1	-29%	-12%	-3%	27%	?	-14%
Cc1ccc(C)c(S(=O)(=O)N2[C@@H]3CC[C@H]2CC(NC(=O)c2ccc(F)cc2)C3)c1 (some centres not stated)	nt	nt	10%	nt	nt	nt
Cc1ccc2oc(=O)c(/C=C(\O)c3cccs3)nc2c1	-2%	-24%	-14%	22%	?	29%
O=C(N/N=C/c1cc(Br)c(O)c(Br)c1O)c1cccnc1	50µM*	35µM*	?	26%	?	-19%
CCN(C(=O)C(=O)c1c[nH]c2ccccc12)c1ccccc1	-6%	3%	-3%	32%	11%[59 µM]	-14%
Cc1ccc(OCCC(=O)OCC(=O)NC2CCCCC2)cc1	nt	nt	-8%	nt	nt	-4%
CN(Cc1ccc(F)cc1F)C(=O)c1cc(Br)ccc1O	nt	nt	10µM*	nt	nt	nt
SMILES	JMJD2A Tudor inh	BAZ2B block	12-LOX inh	HP1b binding inh	G9a inh	PLK1 PBD inh
O=C1CN(C(=O)c2ccc(Br)o2)C(c2ccc(F)cc2)c2cc(Cl)ccc2N1 (configuration not stated)	-23%	?	0%[57.4 µM]	-13%	?	-10%
O=C(COc1ccc(Cl)cc1)NC1=NN(c2ccccc2)C(=O)C1	?	?	45µM*	-9%	-17%[59 µM]	-10%
CNC(=O)[C@@H]1C[C@H](Oc2cccnc2)CN1C(=O)CN1CCCCCC1	nt	nt	82%	nt	nt	nt
c1ccc(-c2nnc(SCc3nnc(-c4cccs4)o3)o2)cc1	-12%	50µM*	1%	26%	?	-12%
Cc1ccc(NC(=O)CNCC2CCCCC2)cc1S(=O)(=O)N(C)C	22µM*	?	-11%	-18%	?	2%
COc1cccc(C(=O)N[C@H]2[C@H](O)[C@H](O)C[C@@H]2c2ccccc2C)c1	nt	nt	2%[176 µM]	nt	nt	nt
Cc1ccccc1-n1nc(C)c(CCC(=O)NC(C)C)c1Oc1ccccc1	nt	nt	28%	nt	nt	nt
O=C(CNCCc1ccccc1)Nc1ccc(C(=O)N2CCCCC2)cc1	22µM*	40µM*	?	?	11µM*	4%
O=C(O)c1ccc(-n2nncc2-c2ccco2)cc1	7%	7%	-6%	43%	-1%	5%
CCC(Sc1nc2ccsc2c(=O)n1Cc1ccc(C(=O)O)cc1)C(=O)Nc1cccc(OC)c1 (configuration not stated)	nt	nt	-17%	nt	nt	-14%
CCCN1C(=O)C(=O)N(Cc2cc(=O)oc3cc(C)c(C)cc23)C1=O	nt	nt	-24%	nt	nt	nt
CC(C)(C)NC(=S)NNC(=O)[C@H]1C[C@@H]1c1ccccc1	-12%	-2%	121%	40%	13%[59 µM]	-8%
Cc1ccc(NS(=O)(=O)c2ccc(NC(=O)C3CCCO3)cc2)cc1 (configuration not stated)	-17%[57.1 µM]	3%	-15%	34%	-3%[59 µM]	-10%
CC(NS(=O)(=O)c1ccccc1)C(=O)Nc1nccs1 (configuration not stated)	-20%	-3%	0%	40%	-1%[59 µM]	21µM*
Cc1cc(N)ccc1NC(=O)c1ccccc1	-4%	-6%	-23%	-1%	-20%[0.0925 µM]	-1%
S=C(NCCc1ccccc1)Nc1ccc(Br)cn1	-5%	?	?	11%	7.1µM*	-13%
O=[N+]([O-])c1ccc(NC(=S)NCCc2ccccc2)cc1	?	?	45µM*	?	45µM*	?

Bioassay records from PubChem.
